The results in this text go back to the supplement of paper PMC10849652.

Of roughly 7,900 targets only a part is listed; those with a hit were picked by preference. About 0.6% of all pairs of compound and target were hits. Unmarked numbers belong to inactive results.

UniProt O95772, sequence (O95772 whole entry, looked up): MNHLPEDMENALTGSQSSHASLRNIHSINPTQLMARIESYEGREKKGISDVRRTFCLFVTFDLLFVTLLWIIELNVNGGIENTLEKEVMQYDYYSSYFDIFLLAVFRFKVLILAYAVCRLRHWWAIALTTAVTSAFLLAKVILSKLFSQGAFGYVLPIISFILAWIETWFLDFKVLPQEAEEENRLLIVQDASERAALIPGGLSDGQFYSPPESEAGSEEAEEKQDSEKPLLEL
UniProt Q15582, sequence (Q15582 whole entry, looked up): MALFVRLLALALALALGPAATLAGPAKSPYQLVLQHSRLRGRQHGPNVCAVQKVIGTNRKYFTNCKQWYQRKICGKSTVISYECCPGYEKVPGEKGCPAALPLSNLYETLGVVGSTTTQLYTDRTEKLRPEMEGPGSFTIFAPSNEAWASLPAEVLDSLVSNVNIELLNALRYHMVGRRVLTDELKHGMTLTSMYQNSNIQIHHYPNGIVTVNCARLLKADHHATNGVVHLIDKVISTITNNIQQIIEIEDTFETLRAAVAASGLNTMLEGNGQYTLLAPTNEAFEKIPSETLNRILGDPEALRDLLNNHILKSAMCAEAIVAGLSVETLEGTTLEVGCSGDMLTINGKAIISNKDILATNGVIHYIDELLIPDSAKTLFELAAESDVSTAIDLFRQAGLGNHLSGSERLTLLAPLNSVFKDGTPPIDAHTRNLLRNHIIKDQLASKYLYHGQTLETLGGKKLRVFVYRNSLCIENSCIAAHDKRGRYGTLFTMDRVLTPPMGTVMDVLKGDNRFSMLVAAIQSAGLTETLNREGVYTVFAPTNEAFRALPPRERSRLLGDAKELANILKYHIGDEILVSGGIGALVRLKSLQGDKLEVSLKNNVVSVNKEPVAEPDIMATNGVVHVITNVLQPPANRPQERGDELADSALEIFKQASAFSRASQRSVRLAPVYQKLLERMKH
UniProt P30626, sequence (P30626 whole entry, looked up): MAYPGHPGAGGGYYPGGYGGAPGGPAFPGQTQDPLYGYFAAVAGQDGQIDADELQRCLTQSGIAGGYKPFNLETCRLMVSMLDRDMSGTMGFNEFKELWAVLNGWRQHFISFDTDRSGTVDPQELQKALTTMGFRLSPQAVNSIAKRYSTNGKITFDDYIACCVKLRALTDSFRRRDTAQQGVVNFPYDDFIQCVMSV
UniProt Q969X1, sequence (Q969X1 whole entry, looked up): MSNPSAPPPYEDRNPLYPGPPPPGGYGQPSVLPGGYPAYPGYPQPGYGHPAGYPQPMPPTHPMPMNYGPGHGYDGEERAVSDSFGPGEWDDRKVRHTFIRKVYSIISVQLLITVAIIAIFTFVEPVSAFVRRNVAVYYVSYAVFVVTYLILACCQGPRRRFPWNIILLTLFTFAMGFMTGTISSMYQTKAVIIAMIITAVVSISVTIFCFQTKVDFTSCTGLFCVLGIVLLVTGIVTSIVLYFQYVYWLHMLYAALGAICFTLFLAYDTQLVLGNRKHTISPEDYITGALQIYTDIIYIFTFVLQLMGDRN
UniProt Q9UKI8, sequence (Q9UKI8 whole entry, looked up): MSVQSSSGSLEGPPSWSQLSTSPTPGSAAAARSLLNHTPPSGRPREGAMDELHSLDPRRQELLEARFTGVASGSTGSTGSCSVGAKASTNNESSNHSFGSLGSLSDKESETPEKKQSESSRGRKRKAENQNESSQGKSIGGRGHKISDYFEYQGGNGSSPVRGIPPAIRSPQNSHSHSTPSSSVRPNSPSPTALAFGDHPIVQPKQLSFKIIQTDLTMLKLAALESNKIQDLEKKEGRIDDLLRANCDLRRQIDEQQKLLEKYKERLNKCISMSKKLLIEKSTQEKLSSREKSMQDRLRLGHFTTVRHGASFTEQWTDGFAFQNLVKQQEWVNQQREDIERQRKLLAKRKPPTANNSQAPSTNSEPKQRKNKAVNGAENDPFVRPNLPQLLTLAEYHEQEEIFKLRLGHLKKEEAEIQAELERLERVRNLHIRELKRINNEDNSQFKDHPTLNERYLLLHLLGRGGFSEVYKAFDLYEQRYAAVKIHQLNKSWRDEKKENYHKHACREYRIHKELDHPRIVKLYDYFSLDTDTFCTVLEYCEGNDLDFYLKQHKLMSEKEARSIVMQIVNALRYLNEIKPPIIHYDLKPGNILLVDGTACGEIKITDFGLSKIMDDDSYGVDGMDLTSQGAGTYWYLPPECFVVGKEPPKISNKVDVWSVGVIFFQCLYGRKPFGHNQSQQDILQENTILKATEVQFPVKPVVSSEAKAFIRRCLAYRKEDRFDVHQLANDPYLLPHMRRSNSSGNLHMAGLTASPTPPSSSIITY
UniProt O60493, sequence (O60493 whole entry, looked up): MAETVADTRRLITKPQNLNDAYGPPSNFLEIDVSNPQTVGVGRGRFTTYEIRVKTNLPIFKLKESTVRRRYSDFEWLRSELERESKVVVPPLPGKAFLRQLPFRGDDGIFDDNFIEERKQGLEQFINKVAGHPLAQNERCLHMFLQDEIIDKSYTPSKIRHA
UniProt Q86VD7, sequence (Q86VD7 whole entry, looked up): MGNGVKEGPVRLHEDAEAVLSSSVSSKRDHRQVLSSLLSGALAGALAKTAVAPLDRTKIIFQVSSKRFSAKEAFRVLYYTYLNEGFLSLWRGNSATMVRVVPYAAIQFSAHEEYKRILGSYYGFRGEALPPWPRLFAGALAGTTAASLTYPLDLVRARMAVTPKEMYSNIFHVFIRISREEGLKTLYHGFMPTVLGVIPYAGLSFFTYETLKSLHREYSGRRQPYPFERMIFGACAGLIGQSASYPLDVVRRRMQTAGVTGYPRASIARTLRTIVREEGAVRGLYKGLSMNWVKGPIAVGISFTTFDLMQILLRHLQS
UniProt Q8IWA5, sequence (Q8IWA5 whole entry, looked up): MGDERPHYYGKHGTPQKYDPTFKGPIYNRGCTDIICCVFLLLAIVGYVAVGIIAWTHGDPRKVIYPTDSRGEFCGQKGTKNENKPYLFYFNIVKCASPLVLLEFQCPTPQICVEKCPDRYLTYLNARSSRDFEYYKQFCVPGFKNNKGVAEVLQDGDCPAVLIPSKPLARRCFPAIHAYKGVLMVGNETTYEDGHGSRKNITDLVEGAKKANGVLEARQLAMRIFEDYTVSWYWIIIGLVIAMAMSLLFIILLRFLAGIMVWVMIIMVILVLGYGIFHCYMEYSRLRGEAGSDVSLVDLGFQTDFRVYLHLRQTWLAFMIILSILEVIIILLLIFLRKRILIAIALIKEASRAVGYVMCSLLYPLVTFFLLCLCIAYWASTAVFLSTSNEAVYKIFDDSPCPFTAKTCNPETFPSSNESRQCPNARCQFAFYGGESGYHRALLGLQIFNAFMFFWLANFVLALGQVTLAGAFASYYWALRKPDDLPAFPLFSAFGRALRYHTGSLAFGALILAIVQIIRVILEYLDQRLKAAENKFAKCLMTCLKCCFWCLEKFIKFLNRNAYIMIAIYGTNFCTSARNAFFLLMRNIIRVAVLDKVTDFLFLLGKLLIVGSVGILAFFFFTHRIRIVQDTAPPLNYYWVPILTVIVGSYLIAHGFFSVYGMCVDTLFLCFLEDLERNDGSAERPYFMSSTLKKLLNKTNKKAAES
UniProt Q86VP1, sequence (Q86VP1 whole entry, looked up): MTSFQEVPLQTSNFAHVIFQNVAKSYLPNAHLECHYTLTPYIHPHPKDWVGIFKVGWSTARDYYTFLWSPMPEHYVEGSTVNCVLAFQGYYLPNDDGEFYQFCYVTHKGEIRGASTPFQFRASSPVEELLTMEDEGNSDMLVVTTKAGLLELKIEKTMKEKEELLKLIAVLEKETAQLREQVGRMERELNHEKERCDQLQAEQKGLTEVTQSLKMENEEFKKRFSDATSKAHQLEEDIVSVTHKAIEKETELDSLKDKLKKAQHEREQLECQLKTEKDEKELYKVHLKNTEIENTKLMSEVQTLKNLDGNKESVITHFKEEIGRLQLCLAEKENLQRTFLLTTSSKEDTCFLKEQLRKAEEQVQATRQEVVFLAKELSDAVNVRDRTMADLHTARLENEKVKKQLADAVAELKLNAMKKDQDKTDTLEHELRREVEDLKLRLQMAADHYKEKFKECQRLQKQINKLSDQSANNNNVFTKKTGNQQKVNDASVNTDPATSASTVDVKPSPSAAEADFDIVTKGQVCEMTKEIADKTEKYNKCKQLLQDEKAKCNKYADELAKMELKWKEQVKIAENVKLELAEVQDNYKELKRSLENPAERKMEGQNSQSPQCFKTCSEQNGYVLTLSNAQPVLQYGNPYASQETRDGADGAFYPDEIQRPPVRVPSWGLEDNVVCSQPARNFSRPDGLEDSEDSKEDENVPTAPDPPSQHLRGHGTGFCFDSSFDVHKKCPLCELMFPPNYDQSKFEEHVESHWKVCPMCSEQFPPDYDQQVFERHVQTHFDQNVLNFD
UniProt Q9NQZ5, sequence (Q9NQZ5 whole entry, looked up): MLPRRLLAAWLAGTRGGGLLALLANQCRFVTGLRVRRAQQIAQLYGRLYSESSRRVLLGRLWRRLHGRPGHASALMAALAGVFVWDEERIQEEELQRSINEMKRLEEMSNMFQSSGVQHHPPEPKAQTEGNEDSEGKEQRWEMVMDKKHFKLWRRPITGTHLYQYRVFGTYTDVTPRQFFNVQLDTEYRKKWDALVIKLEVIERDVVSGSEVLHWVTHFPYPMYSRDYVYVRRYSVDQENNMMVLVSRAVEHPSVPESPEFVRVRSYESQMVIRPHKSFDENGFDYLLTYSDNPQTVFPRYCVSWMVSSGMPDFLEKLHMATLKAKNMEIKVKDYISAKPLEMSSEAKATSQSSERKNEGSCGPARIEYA
UniProt Q5JUR7, sequence (Q5JUR7 whole entry, looked up): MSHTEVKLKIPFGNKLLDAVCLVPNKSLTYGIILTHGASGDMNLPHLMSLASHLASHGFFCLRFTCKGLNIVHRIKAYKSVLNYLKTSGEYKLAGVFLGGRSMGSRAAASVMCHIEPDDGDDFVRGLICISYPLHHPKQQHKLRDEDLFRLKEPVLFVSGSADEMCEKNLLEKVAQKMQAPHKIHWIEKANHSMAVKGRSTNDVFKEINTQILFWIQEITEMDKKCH
UniProt Q9UMY4, sequence (Q9UMY4 whole entry, looked up): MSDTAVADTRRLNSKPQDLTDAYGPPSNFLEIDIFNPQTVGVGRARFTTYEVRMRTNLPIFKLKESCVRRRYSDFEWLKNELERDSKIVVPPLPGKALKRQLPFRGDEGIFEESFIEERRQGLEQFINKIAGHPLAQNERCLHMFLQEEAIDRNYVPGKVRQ

Compound in this assay: C#Cc1cccc(Nc2ncnc3cc(OCCOC)c(OCCOC)cc23)c1 [erlotinib]
The experiment in a line: log2 fold change, soluble protein after heating vs DMSO (PISA); higher = thermal stabilisation; K562 cells, 10 uM, 30 min; active = over 0.2 and 3.5 SD of the protein, either way, in both replicates (recomputed). The procedure, abridged: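 K562 cells at 2×10^6 cells/mL were treated for 30 min with 10 μM compound, and aliquots were heated for 3 min over 48°C-58°C before pooling. Extraction used PBS with 0.5% NP-40 at 4°C, and soluble protein was the supernatant after 21,000xg for 90 min, measured by TMTpro 16plex LC-MS/MS with channel sums equalised. Thermal stability values, relative to control samples and from duplicates, are log2 fold changes.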
For STAT3 (UniProt P40763), the log2 fold change was -0.023. With SNX3 (UniProt O60493) the figure was 0.129. Consider SLC25A42 (UniProt Q86VD7), for which the log2 fold change is 0.08.

STRN (UniProt O43815): the log2 fold change was -0.03.

Turning to SNX11 (UniProt Q9Y5W9), the log2 fold change is 0.034. The value for STARD3NL (UniProt O95772) was 0.004. With SNX12 isoform 1 (UniProt Q9UMY4) the figure was 0.002; with SRC isoform 2 (UniProt P12931), -0.014.

On to SLIRP (UniProt Q9GZT3), for which the log2 fold change was 0.019. The value for SPG11 (UniProt Q96JI7) was 0.586. With TMBIM1 (UniProt Q969X1) the figure was 0.092; with TJP2 isoform 7 (UniProt Q9UDY2), 0.116; with SMAD2 (UniProt Q15796), 0.061. With TERF2IP (UniProt Q9NYB0) the figure was -0.046. Consider STK25 (UniProt O00506), for which the log2 fold change was 0.081. With STARD7 (UniProt Q9NQZ5) the figure was -0.021; with TCERG1 (UniProt O14776), 0.072; with SREK1 isoform 2 (UniProt Q8WXA9), -0.036. For the target TBC1D23 (UniProt Q9NUY8), the log2 fold change is 0.043. On to TGFBI (UniProt Q15582), for which the log2 fold change is 0.003. With TFRC (UniProt P02786) the figure was 0.002; with SSR4 (UniProt P51571), -0.016; with THYN1 (UniProt Q9P016), -0.061. The value for SLC44A2 isoform 2 (UniProt Q8IWA5) was 0.059. The value for SLC25A36 (UniProt Q96CQ1) was -0.077; that for TEX30 (UniProt Q5JUR7) was 0.183. With TLK1 (UniProt Q9UKI8), the log2 fold change is 0.012.

With SRI (UniProt P30626), the log2 fold change was -0.042. With SLC35F6 (UniProt Q8N357) the figure was 0.12; with SPTBN4 (UniProt Q9H254), 0.29.

As for SNRPD3 (UniProt P62318), the log2 fold change was -0.019. The value for SLC29A3 (UniProt Q9BZD2) was 0.155; that for SLC27A1 (UniProt Q6PCB7) was -0.003. With SLC30A7 (UniProt Q8NEW0), the log2 fold change was -0.004.

Turning to SLC7A6OS (UniProt Q96CW6), the log2 fold change was -0.015. The value for STEAP3 isoform 2 (UniProt Q658P3) was 0.053; that for TAX1BP1 (UniProt Q86VP1) was -0.079.
